# According to PubChem BioAssay:
# Activity calls are given as the source filed them.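 Rule for the calls, unless noted: active = normalized viability below 100% at a tested concentration; inactive = the rest.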
# Experiments:
# [1] = stimulators of nuclear beta-catenin in C2C12, primary screen, imaging, WNT3A-conditioned medium, mouse C2C12, NPC library (AID 1117326; in the data active = nuclear beta-catenin stimulation mostly above about 4.2%, no sharp cut-off; inactive = mostly below about 10%); settings: stronger effect = higher value
# [2] = stimulators of insulin release from INS-1E, primary screen, cell-based, 5 mM glucose, NPC library (AID 1117329;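 active = compound raises insulin release from rat beta cells at 5 mM glucose, no numeric limit stated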); settings: rat INS-1E insulin secretion, at 10 µM, stronger effect = higher value
# [3] = growth inhibition of GSK3B-pretreated HCT116 cells – cell-based, CellTiter-Glo, 0.2 to 20 µM (AID 1117336;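 active = compounds lowering colon cancer cell viability after pretreatment blocking the GSK3B kinase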); settings: HCT116 viability after GSK3B inhibitor, at 20 µM, stronger effect = higher value
# [4] = inhibition of endothelial tube formation, primary screen, imaging, VEGF stimulated, CD31 staining, tube area, NPC library (AID 1117340;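 active = compound that reduces growth-factor-driven endothelial tube area in a mixed cell culture, no cutoff stated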); settings: VEGF-stimulated ADSC/ECFC co-culture, at 10 µM, stronger effect = higher value
# [5] = glucagon-like peptide 1 release enhancers, primary assay, NCI-H716 cell line, NPC library (AID 1117341;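 active = compound raises GLP1 secretion from the human gut endocrine cells, with no numeric limit stated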); settings: NCI-H716 cells, at 10 µM, stronger effect = higher value
# [6] = HCT116 colon cancer cell growth inhibition, primary screen, CellTiter-Glo luminescence, NPC library (AID 1117342;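 active = compounds that lower survival of HCT116 colon cancer cells in the luminescence readout, no numeric limit stated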); settings: at 20 µM (top of the series)
# [7] = CellTiter-Glo luminescent readout of SW480 viability loss, NPC library primary (AID 1117343;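 active = compounds that lower viability of the colon cancer cells in the luminescence readout, with no numeric limit stated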); settings: CellTiter-Glo luminescence; at 20 µM (top of the series) unless noted
# [8] = decreased DLD-1 cellular survival, CellTiter-Glo luminescent readout, NPC compound collection, primary HTS (AID 1117346;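 active = compounds that lower survival of DLD-1 colon cancer cells in the luminescence readout, no cutoff given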); settings: DLD-1 viability, CellTiter-Glo luminescence; at 20 µM (top of the series)
# [9] = survival rescue of mitochondrial mutant cells in low glucose, primary screen, MELAS cybrids, Rieske KO mouse fibroblasts, CellTiter-Glo (AID 1508586;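 active = mean z-score across replicates of 1.96 or higher in either the MELAS or the Rieske mutant cell line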;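 note: z relative to plate mean and SD of compound and empty wells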)
# [10] = biological target: Mitogen-activated protein kinase 7 (Homo sapiens) (UniProt Q13164); test: ERK5 transactivation activators in reporter cells, primary screen, cell-based, HTS (AID 1508626;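 active = luciferase signal above three times the same-plate solvent-only control wells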;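 note: luciferase driven by Gal4-ERK5 fusion binding five Gal4 sites before minimal TATA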); settings: HeLa Gal4-ERK5 transactivation, 18 h, at 5 µM, stronger effect = higher value
# [11] = phospholipid biosynthesis inhibitors in animal cells, primary screen, cell-based, LOPAC library, screen 4 (AID 1347384; call rule not given here); settings: phospholipid biosynthesis inhibition screen, at 10 µM
# [12] = biological target: NAD(+) hydrolase SARM1 (Homo sapiens) (UniProt Q6SZW1); test: SARM1 TIR NADase inhibitors, cell lysate, NAD-Glo luminescence (AID 1508614;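 active = compound whose remaining NAD level is above about 45 nM, limit read from the data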;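 note: higher remaining NAD means stronger inhibition of SARM1 NADase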); settings: SAM-TIR HEK293T lysate NADase, at 1 µM, stronger effect = higher value
# [13] = hESC survival regulators, cell-based (AID 493140; call rule not given here;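 note: cells exposed to compounds for four days before counting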); settings: human embryonic stem cell survival screen; stronger effect = higher value
# [14] = ovarian cancer cell viability with rucaparib, profiling panel, oncology-focused library, rucaparib conditional (AID 1508598); settings: patient-derived ovarian cancer cells, CellTiter-Glo viability, 144 h, stronger effect = lower value
# [15] = MELAS cybrid survival, CellTiter-Glo 48 h, stronger effect = higher value
# [16] = Rieske KO mouse fibroblast survival, CellTiter-Glo 72 h
# Chain of NAD(+) hydrolase SARM1 (Homo sapiens) (Q6SZW1 whole entry, looked up): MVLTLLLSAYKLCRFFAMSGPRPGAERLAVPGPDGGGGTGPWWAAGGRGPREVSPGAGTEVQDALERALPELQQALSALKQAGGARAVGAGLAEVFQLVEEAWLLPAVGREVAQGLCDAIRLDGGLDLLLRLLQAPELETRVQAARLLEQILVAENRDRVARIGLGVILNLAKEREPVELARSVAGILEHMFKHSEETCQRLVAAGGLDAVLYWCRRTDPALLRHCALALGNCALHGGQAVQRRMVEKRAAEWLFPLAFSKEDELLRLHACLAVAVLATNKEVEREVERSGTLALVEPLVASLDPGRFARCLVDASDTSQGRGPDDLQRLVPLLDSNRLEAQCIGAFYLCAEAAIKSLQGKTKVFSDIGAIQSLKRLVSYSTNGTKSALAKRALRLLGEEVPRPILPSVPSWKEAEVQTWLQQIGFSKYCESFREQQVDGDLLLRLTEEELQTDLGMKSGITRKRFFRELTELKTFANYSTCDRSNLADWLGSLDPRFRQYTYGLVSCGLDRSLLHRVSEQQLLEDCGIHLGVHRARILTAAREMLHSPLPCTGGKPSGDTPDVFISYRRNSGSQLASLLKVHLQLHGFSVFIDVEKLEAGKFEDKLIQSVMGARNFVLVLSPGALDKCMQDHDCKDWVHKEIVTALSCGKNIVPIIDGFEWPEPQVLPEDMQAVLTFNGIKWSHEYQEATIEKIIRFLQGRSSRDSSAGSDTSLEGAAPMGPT
# Chain of Mitogen-activated protein kinase 7 (Homo sapiens) (Q13164 whole entry, looked up, the tested form may be a part): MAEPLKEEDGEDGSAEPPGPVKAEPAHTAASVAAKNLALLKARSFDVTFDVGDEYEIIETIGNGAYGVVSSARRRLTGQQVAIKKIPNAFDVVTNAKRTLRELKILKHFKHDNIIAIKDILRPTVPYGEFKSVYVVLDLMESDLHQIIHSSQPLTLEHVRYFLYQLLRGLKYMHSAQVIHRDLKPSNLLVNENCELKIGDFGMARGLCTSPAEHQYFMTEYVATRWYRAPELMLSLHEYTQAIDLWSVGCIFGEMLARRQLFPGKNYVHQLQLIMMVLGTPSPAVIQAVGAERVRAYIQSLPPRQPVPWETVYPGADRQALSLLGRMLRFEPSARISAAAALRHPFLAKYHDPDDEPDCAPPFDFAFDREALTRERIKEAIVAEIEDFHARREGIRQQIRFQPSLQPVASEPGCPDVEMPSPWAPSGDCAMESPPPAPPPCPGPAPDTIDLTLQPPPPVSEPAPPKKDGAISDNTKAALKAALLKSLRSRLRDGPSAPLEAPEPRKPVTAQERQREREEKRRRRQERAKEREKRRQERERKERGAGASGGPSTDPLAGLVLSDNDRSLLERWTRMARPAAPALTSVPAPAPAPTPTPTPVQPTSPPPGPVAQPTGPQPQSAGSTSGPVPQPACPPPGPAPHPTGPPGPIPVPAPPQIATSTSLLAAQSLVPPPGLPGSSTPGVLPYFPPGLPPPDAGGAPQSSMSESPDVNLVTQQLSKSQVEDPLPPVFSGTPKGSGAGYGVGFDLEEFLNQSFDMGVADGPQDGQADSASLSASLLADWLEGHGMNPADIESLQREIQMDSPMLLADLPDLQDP
structure (smiles),measurement,setting,value
CCOC(=O)[C@@](C)(N)Cc1ccc(O)c(O)c1,nuclear beta-catenin stimulation,[1]; at 10 µM,0.6% (inactive)
same,nuclear beta-catenin stimulation,"[1]; stimulation, at 2 µM",-0.5%
same,insulin secretion stimulation,[2],2.8% (inactive)
same,viability decrease,[3],37.5% (inactive)
same,tube area decrease,[4],-1.8% (inactive)
same,GLP1 secretion stimulation,[5],-2.3% (inactive)
same,inhibition of viability,[6],20% (inactive)
same,viability decrease (inhibition),[7],65% (active)
same,viability decrease (inhibition),[8],17.2% (inactive)
same,z-score,[9]; [15],-1.64 (inactive)
same,z-score,[9]; [16],-0.614
same,luciferase signal,[10],92 AU (inactive)
CCC1C(=O)OCC1Cc1cncn1C (stereo not drawn),nuclear beta-catenin stimulation,[1]; at 10 µM,0.7% (inactive)
same,nuclear beta-catenin stimulation,"[1]; stimulation, at 2 µM",20%
same,insulin secretion stimulation,[2],3.7% (inactive)
same,viability decrease,[3],2.7% (inactive)
same,tube area decrease,[4],-1.1% (active)
same,GLP1 secretion stimulation,[5],1.2% (inactive)
same,inhibition of viability,[6],8.9% (inactive)
same,viability decrease (inhibition),[7],-14.8% (inactive)
same,viability decrease (inhibition),[8],-20.6% (inactive)
same,outcome,[11],inactive
C[N+](C)(C)CC(O)CC(=O)[O-] (stereo not drawn),nuclear beta-catenin stimulation,[1]; at 10 µM,6.3% (inactive)
same,nuclear beta-catenin stimulation,"[1]; stimulation, at 2 µM",2.6%
same,insulin secretion stimulation,[2],3.9% (inactive)
same,viability decrease,[3],17.4% (inactive)
same,tube area decrease,[4],0.3% (inactive)
same,GLP1 secretion stimulation,[5],-1.8% (inactive)
same,inhibition of viability,[6],-0.3% (inactive)
same,viability decrease (inhibition),[7],-12.1% (inactive)
same,viability decrease (inhibition),[8],1.7% (inactive)
same,remaining NAD,[12],10 nM (inactive)
CCCCC(O)c1ccccc1 (stereo not drawn),nuclear beta-catenin stimulation,[1]; at 10 µM,-0.9% (inactive)
same,nuclear beta-catenin stimulation,"[1]; stimulation, at 2 µM",-0.8%
same,insulin secretion stimulation,[2],-0.1% (inactive)
same,viability decrease,[3],-9.5% (inactive)
same,tube area decrease,[4],-9.9% (inactive)
same,GLP1 secretion stimulation,[5],-3.9% (inactive)
same,inhibition of viability,[6],5.3% (inactive)
same,viability decrease (inhibition),[7],-5.1% (inactive)
same,viability decrease (inhibition),[8],-6% (inactive)
same,z-score,[9]; [15],0.247 (inactive)
same,z-score,[9]; [16],0.0374
same,remaining NAD,[12],10 nM (inactive)
O=C(OCCOCCO)c1ccccc1Nc1cccc(C(F)(F)F)c1,survival,[13],2.08 (inactive)
same,nuclear beta-catenin stimulation,[1]; at 10 µM,-1.7% (inactive)
same,nuclear beta-catenin stimulation,"[1]; stimulation, at 2 µM",-0.5%
same,insulin secretion stimulation,[2],0.3% (inactive)
same,viability decrease,[3],79.4% (active)
same,tube area decrease,[4],13.5% (inactive)
same,GLP1 secretion stimulation,[5],-1.6% (inactive)
same,inhibition of viability,[6],81.8% (active)
same,viability decrease (inhibition),[7],54.2% (active)
same,viability decrease (inhibition),[8],45.7% (inactive)
same,z-score,[9]; [15],0.681 (inactive)
same,z-score,[9]; [16],0.111
N[C@@H](Cc1ccc(O)cc1)C(=O)O,nuclear beta-catenin stimulation,[1]; at 10 µM,-2% (inactive)
same,nuclear beta-catenin stimulation,"[1]; stimulation, at 2 µM",-0.2%
same,insulin secretion stimulation,[2],3.9% (inactive)
same,viability decrease,[3],-7.6% (inactive)
same,tube area decrease,[4],1% (inactive)
same,GLP1 secretion stimulation,[5],3% (inactive)
same,inhibition of viability,[6],3.9% (inactive)
same,viability decrease (inhibition),[7],-0.8% (inactive)
same,viability decrease (inhibition),[8],-0.1% (inactive)
same,remaining NAD,[12],10 nM (inactive)
O=C1OC2(c3ccccc31)c1cc(I)c(O)c(I)c1Oc1c2cc(I)c(O)c1I,nuclear beta-catenin stimulation,[1]; at 10 µM,1.2% (inactive)
same,nuclear beta-catenin stimulation,"[1]; stimulation, at 2 µM",1.9%
same,insulin secretion stimulation,[2],1.6% (inactive)
same,viability decrease,[3],-45.8% (inactive)
same,tube area decrease,[4],12% (inactive)
same,GLP1 secretion stimulation,[5],24.3% (active)
same,inhibition of viability,[6],-2.6% (inactive)
same,viability decrease (inhibition),[7],24.4% (inactive)
same,viability decrease (inhibition),[8],-14.4% (inactive)
same,remaining NAD,[12],10 nM (inactive)
O=c1[nH]c(=O)n([C@H]2CCCO2)cc1F,nuclear beta-catenin stimulation,[1]; at 10 µM,0.6% (inactive)
same,nuclear beta-catenin stimulation,"[1]; stimulation, at 2 µM",0.4%
same,insulin secretion stimulation,[2],-1.4% (inactive)
same,viability decrease,[3],6% (inactive)
same,tube area decrease,[4],3.6% (inactive)
same,GLP1 secretion stimulation,[5],-1.7% (inactive)
same,inhibition of viability,[6],16% (inactive)
same,viability decrease (inhibition),[7],13.4% (inactive)
same,viability decrease (inhibition),[8],11.5% (inactive)
same,viability,"[14]; at 0.000305 µM, OCI-C5x cells, with rucaparib 10 µM, 100% = cells with rucaparib alone",106% (inactive)
same,viability,"[14]; at 0.000305 µM, OCI-C5x cells, without rucaparib",122% (inactive)
same,viability,"[14]; at 0.000305 µM, OCI-P5x cells, with rucaparib 20 µM, 100% = cells with rucaparib alone",115% (inactive)
same,viability,"[14]; at 0.000305 µM, OCI-P5x cells, without rucaparib",110% (inactive)
same,viability,"[14]; at 0.00122 µM, OCI-C5x cells, with rucaparib 10 µM, 100% = cells with rucaparib alone",119% (inactive)
same,viability,"[14]; at 0.00122 µM, OCI-C5x cells, without rucaparib",122% (inactive)
same,viability,"[14]; at 0.00122 µM, OCI-P5x cells, with rucaparib 20 µM, 100% = cells with rucaparib alone",106% (inactive)
same,viability,"[14]; at 0.00122 µM, OCI-P5x cells, without rucaparib",107% (inactive)
same,viability,"[14]; at 0.00488 µM, OCI-C5x cells, with rucaparib 10 µM, 100% = cells with rucaparib alone",103% (inactive)
same,viability,"[14]; at 0.00488 µM, OCI-C5x cells, without rucaparib",127% (inactive)
same,viability,"[14]; at 0.00488 µM, OCI-P5x cells, with rucaparib 20 µM, 100% = cells with rucaparib alone",96% (active)
same,viability,"[14]; at 0.00488 µM, OCI-P5x cells, without rucaparib",106% (inactive)
same,viability,"[14]; at 0.0195 µM, OCI-C5x cells, with rucaparib 10 µM, 100% = cells with rucaparib alone",107% (inactive)
same,viability,"[14]; at 0.0195 µM, OCI-C5x cells, without rucaparib",121% (inactive)
same,viability,"[14]; at 0.0195 µM, OCI-P5x cells, with rucaparib 20 µM, 100% = cells with rucaparib alone",94.8% (active)
same,viability,"[14]; at 0.0195 µM, OCI-P5x cells, without rucaparib",99.2% (active)
same,viability,"[14]; at 0.0781 µM, OCI-C5x cells, with rucaparib 10 µM, 100% = cells with rucaparib alone",104% (inactive)
same,viability,"[14]; at 0.0781 µM, OCI-C5x cells, without rucaparib",112% (inactive)
same,viability,"[14]; at 0.0781 µM, OCI-P5x cells, with rucaparib 20 µM, 100% = cells with rucaparib alone",106% (inactive)
same,viability,"[14]; at 0.0781 µM, OCI-P5x cells, without rucaparib",107% (inactive)
same,viability,"[14]; at 0.313 µM, OCI-C5x cells, with rucaparib 10 µM, 100% = cells with rucaparib alone",31.7% (active)
same,viability,"[14]; at 0.313 µM, OCI-C5x cells, without rucaparib",24.1% (active)
same,viability,"[14]; at 0.313 µM, OCI-P5x cells, with rucaparib 20 µM, 100% = cells with rucaparib alone",47.7% (active)
same,viability,"[14]; at 0.313 µM, OCI-P5x cells, without rucaparib",16.2% (active)
same,viability,"[14]; at 1.25 µM, OCI-C5x cells, with rucaparib 10 µM, 100% = cells with rucaparib alone",110% (inactive)
same,viability,"[14]; at 1.25 µM, OCI-C5x cells, without rucaparib",115% (inactive)
same,viability,"[14]; at 1.25 µM, OCI-P5x cells, with rucaparib 20 µM, 100% = cells with rucaparib alone",97.8% (active)
same,viability,"[14]; at 1.25 µM, OCI-P5x cells, without rucaparib",97.2% (active)
same,viability,"[14]; at 5 µM, OCI-C5x cells, with rucaparib 10 µM, 100% = cells with rucaparib alone",133% (inactive)
same,viability,"[14]; at 5 µM, OCI-C5x cells, without rucaparib",111% (inactive)
same,viability,"[14]; at 5 µM, OCI-P5x cells, with rucaparib 20 µM, 100% = cells with rucaparib alone",87.8% (active)
same,viability,"[14]; at 5 µM, OCI-P5x cells, without rucaparib",94.3% (active)
NCCNCCNCCNCCN,nuclear beta-catenin stimulation,[1]; at 10 µM,-1.7% (inactive)
same,nuclear beta-catenin stimulation,"[1]; stimulation, at 2 µM",-1.3%
same,insulin secretion stimulation,[2],4.1% (inactive)
same,viability decrease,[3],-0.2% (inactive)
same,tube area decrease,[4],-4.2% (inactive)
same,GLP1 secretion stimulation,[5],-2.1% (inactive)
same,inhibition of viability,[6],16% (inactive)
same,viability decrease (inhibition),[7],17.8% (inactive)
same,viability decrease (inhibition),[8],4.2% (inactive)
same,z-score,[9]; [15],-0.618 (inactive)
same,z-score,[9]; [16],0.462
